Data reported in PubChem BioAssay AID1159580 (chemical genetic matrix, 2015).
Values joined by “and” are separate entries in the source; they are usually repeats but may differ in a detail not shown here. Equal entries are not always repeated. Out of some 5,500 compounds screened, about 2,000 (36%) were called active. About 18% were inconclusive and are not listed. Cut-off read from the data, not from the text of the source: active = normalized growth mostly below about 0.91 (no sharp cut-off); inconclusive = no clear call, values can overlap the other calls; inactive = mostly above about 0.92. The list shows a part of the results.

Experiment: chemical genetic growth profiling, strain panel (AID 1159580);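 note: tested at 20 µM; growth read once vehicle control cultures reached saturation at 30 °C; 1 = growth at the plate median or of vehicle wells; lower values mean less growth of the strain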
Details: S. cerevisiae deletion strains, growth OD

Measured: normalized growth

CC(Cc1cccc(C(F)(F)F)c1)NCCOC(=O)c1ccccc1 (configuration not stated)
active: locus YAL021C, strain ccr4, stronger effect = lower value 0.853 | locus YAL026C, strain drs2, stronger effect = lower value 0.582 | locus YBR021W, strain FUR4, stronger effect = lower value 0.513 | locus YDR069C, strain doa4, stronger effect = lower value 0.845 | locus YDR388W, stronger effect = lower value 0.811 | locus YER015W, strain faa2, stronger effect = lower value 0.899 | locus YFR010W, strain ubp6, stronger effect = lower value 0.831 | locus YGR229C, strain SMI1, stronger effect = lower value 0.612
inactive: locus YAL013W, strain DEP1, stronger effect = lower value 0.98 | locus YAL030W, strain snc1, stronger effect = lower value 0.964 | locus YBL061C, strain skt5, stronger effect = lower value 0.968 | locus YBR009C, strain hhf1, stronger effect = lower value 0.953 | locus YBR023C, strain chs3, stronger effect = lower value 0.936 | locus YBR171W, strain sec66, stronger effect = lower value 0.975 | locus YBR229C, strain ROT2, stronger effect = lower value 1.01 | locus YBR231C, strain swc5, stronger effect = lower value 0.948 | locus YBR279W, strain paf1, stronger effect = lower value 0.964 | locus YCL011C, strain gbp2, stronger effect = lower value 0.971 | locus YCL016C, strain dcc1, stronger effect = lower value 0.969 | locus YCL029C, strain bik1, stronger effect = lower value 1.03 | locus YCL061C, strain MRC1, stronger effect = lower value 0.978 | locus YCL069W, strain vba3, stronger effect = lower value 0.967 | locus YCR088W, strain abp1, stronger effect = lower value 0.994 | locus YDL005C, strain med2, stronger effect = lower value 0.999 | locus YDL035C, strain GPR1, stronger effect = lower value 0.917 | locus YDL040C, strain nat1, stronger effect = lower value 0.994 | locus YDL074C, strain BRE1, stronger effect = lower value 0.914 | locus YDL101C, strain DUN1, stronger effect = lower value 0.996 | locus YDL134C, strain PPH21, stronger effect = lower value 0.958 | locus YDL185W, strain tfp1, stronger effect = lower value 1.02 | locus YDL192W, strain arf1, stronger effect = lower value 0.988 | locus YDR001C, strain nth1, stronger effect = lower value 0.992 | locus YDR101C, strain arx1, stronger effect = lower value 0.999 | locus YDR137W, strain rgp1, stronger effect = lower value 0.916 | locus YDR150W, strain NUM1, stronger effect = lower value 0.997 | locus YDR159W, strain sac3, stronger effect = lower value 0.995 | locus YDR162C, strain NBP2, stronger effect = lower value 0.945 | locus YDR195W, strain ref2 1.01 | locus YDR297W, strain sur2, stronger effect = lower value 0.973 | locus YDR318W, strain mcm21, stronger effect = lower value 0.963 | locus YDR334W, strain swr1, stronger effect = lower value 0.997 | locus YDR335W, strain msn5, stronger effect = lower value 0.959 | locus YDR392W, strain spt3, stronger effect = lower value 1.03 | locus YDR502C, strain sam2, stronger effect = lower value 0.974 | locus YEL003W, strain gim4, stronger effect = lower value 0.924 | locus YEL037C, strain rad23, stronger effect = lower value 0.973 | locus YEL061C, strain CIN8 (second series), stronger effect = lower value 0.988 | locus YEL061C, strain CIN8, stronger effect = lower value 0.993 | locus YER016W, strain bim1, stronger effect = lower value 1 | locus YER110C, stronger effect = lower value 1.01 | locus YER111C, strain swi4, stronger effect = lower value 0.997 | locus YER155C, strain BEM2 (second series), stronger effect = lower value 0.934 | locus YER155C, strain BEM2, stronger effect = lower value 1.02 | locus YER167W, strain BCK2, stronger effect = lower value 0.985 | locus YGL078C, strain dbp3, stronger effect = lower value 1.01 | locus YGL086W, strain mad1, stronger effect = lower value 0.953 | locus YGL167C, strain pmr1, stronger effect = lower value 0.991 | locus YGL173C, strain kem1, stronger effect = lower value 0.919 | locus YGL227W, strain vid30, stronger effect = lower value 0.995 | locus YGL240W, strain doc1, stronger effect = lower value 0.945 | locus YGL248W, strain PDE1, stronger effect = lower value 0.957 | locus YGL253W, strain hxk2, stronger effect = lower value 0.96 | locus YGR078C, strain PAC10, stronger effect = lower value 0.921 | locus YGR135W, strain pre9, stronger effect = lower value 0.914 | locus YGR252W, strain gcn5, stronger effect = lower value 0.923 | locus YHR013C, strain ard1, stronger effect = lower value 0.963 | locus YHR027C, strain rpn1, stronger effect = lower value 0.941 | locus YHR079C, strain IRE1 (second series), stronger effect = lower value 1 | locus YHR079C, strain IRE1, stronger effect = lower value 0.981 | locus YHR094C, strain hxt1, stronger effect = lower value 1.02 | locus YHR129C, strain ARP1, stronger effect = lower value 1 | locus YHR142W, strain chs7, stronger effect = lower value 0.925 | locus YHR200W, strain rpn10, stronger effect = lower value 0.996 | locus YIL066C, strain RNR3, stronger effect = lower value 0.962 | locus YIL073C, strain SPO22, stronger effect = lower value 1.14 | locus YIL125W, strain kgd1, stronger effect = lower value 1.02 | locus YIR030C, strain dcg1, stronger effect = lower value 1 | locus YJL092W, strain hpr5, stronger effect = lower value 0.953 | locus YJL095W, strain BCK1 (second series), stronger effect = lower value 0.954 | locus YJL115W, strain asf1, stronger effect = lower value 0.979 | locus YJL129C, strain trk1, stronger effect = lower value 0.997 | locus YJL134W, strain LCB3, stronger effect = lower value 1 | locus YJL154C, strain vps35, stronger effect = lower value 0.986 | locus YJL164C, strain tpk1, stronger effect = lower value 0.953 | locus YJL166W, strain qcr8, stronger effect = lower value 0.943 | locus YJL168C, strain set2, stronger effect = lower value 1 | locus YJL187C, strain SWE1 (second series), stronger effect = lower value 0.923 | locus YJL187C, strain SWE1, stronger effect = lower value 0.978 | locus YJR043C, strain POL32, stronger effect = lower value 1.04 | locus YJR066W, strain TOR1, stronger effect = lower value 0.879
0.614 (active) and 0.976 (inactive): locus YJL095W, strain BCK1, stronger effect = lower value
0.833 (active) and 0.974 (inactive): locus YHR030C, strain SLT2, stronger effect = lower value
